For part of these data: Measured potencies and affinities stand elsewhere.

Set-up in all cases: scale not given: direction of the effect not stated beside the values
Assay [1] deals with Protein translocase subunit SecA (Escherichia coli (strain K12)) (UniProt P10408). The experiment in a line: Assay to Identify E. coli SecA ATPase Inhibitors. In kind it is functional. The note with it: 30 µM.
For assay [2], the target named is T1, Ubiquitin-activating enzyme e1, putative (Leishmania donovani (strain BPK282A1)) (UniProt E9BSI1).
T1 sequence (whole entry): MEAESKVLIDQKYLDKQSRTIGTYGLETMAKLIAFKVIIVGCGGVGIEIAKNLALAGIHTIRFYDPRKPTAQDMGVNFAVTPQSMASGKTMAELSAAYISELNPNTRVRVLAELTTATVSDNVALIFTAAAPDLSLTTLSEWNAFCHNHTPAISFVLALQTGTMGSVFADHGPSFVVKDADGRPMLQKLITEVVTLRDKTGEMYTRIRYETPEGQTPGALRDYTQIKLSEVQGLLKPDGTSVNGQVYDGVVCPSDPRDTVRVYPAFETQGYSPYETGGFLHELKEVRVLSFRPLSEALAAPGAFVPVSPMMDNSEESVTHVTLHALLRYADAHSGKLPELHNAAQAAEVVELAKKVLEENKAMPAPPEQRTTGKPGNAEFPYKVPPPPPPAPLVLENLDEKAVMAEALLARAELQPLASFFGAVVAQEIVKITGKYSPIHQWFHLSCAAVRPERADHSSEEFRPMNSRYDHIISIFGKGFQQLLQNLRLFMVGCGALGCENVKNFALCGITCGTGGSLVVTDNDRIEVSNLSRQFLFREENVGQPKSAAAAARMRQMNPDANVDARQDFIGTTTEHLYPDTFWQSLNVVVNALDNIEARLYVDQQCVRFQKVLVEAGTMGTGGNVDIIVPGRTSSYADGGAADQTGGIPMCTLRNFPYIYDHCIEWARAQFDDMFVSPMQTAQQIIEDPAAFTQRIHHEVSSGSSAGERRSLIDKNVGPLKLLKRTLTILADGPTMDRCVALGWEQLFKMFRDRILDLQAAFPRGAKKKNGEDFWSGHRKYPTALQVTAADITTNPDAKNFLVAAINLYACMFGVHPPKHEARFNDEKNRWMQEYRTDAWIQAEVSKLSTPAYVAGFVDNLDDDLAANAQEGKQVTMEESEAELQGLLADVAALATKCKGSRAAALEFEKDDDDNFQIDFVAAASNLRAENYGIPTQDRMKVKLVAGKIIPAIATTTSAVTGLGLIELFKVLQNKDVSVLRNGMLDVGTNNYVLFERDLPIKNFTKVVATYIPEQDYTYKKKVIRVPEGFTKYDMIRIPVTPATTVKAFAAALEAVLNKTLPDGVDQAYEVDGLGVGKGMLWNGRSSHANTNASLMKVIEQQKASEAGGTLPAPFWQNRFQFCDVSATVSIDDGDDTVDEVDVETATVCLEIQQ
The experiment in a line: Leishmania donovani Ubiquitin Activating Enzyme (LdE1). In kind it is functional. The settings on record: 30 µM.

In assay [3] the target is Sialic acid-binding Ig-like lectin 9 (Homo sapiens) (UniProt Q9Y336). The experiment in a line: Hs-Siglec9 ALPHAscreen SOP 20170721. The settings on record: 10 µM. On the technique in general: In Alpha technology, singlet oxygen from a donor bead excites a nearby acceptor bead.
Sequence of Sialic acid-binding Ig-like lectin 9 (Homo sapiens) (Q9Y336 whole entry): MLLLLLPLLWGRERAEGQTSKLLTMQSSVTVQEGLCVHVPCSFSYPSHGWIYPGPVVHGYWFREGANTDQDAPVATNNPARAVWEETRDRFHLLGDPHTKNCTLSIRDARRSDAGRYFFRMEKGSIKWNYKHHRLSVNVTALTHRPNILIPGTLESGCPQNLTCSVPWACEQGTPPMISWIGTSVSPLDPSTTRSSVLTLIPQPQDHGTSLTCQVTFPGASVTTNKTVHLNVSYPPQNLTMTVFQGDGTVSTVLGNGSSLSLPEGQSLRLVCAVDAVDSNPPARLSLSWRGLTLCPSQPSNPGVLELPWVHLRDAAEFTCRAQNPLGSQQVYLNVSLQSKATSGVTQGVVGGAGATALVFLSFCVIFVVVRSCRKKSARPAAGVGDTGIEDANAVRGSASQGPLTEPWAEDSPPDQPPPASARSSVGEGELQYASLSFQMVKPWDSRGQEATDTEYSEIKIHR
For assay [4], the system named is Trypanosoma cruzi. The experiment in a line: Trypanosoma cruzi phosphomannomutase and mannose-1-phosphate guanylyltransferase assay. In kind it is functional. The settings on record: 10 µM.
Assay [5] has as its target T2, Arginase-2, mitochondrial (Homo sapiens) (UniProt P78540).
T2 sequence (whole entry): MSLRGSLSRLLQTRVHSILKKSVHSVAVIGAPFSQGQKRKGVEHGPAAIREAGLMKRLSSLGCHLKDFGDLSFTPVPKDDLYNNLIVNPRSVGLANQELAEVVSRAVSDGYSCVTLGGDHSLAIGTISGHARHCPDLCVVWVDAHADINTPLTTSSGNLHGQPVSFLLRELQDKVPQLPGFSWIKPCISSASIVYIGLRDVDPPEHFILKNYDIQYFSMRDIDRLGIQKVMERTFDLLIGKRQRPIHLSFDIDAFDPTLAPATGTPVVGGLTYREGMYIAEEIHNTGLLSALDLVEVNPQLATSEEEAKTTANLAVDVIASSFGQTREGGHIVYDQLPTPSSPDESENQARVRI
The assay is described as follows: in vitro enzyme assay to detect the production of urea directly proportional to the activity of Arginase II. Further: in the data most compounds retested in dose-response had high values. Format: functional. The note with it: 33.3 µM.

For assay [6], the target named is T3, Proteasome subunit beta (Trypanosoma cruzi) (UniProt O96673).
T3 sequence (whole entry): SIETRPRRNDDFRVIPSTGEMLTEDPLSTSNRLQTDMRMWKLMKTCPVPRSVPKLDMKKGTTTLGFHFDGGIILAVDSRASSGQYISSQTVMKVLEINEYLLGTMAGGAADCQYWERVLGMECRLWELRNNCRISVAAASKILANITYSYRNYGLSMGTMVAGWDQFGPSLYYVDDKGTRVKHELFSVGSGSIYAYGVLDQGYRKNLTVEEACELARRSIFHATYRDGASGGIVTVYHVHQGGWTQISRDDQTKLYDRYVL
The experiment in a line: Trypanosoma cruzi proteasome chymotrypsin-like activity (TcProtChymo) assay. Further: in the data most compounds retested in dose-response had high values. The note with it: 9.37 µM. Format: functional.

For assay [7], the species on record is Homo sapiens. The assay is described as follows: To identify inhibition of the IFN signalling (Jak-Stat) pathway via expression of an eGFP reporter gene under the control of an IFN-stimulated response element (ISRE) containing MxA promoter. In kind it is functional. The note with it: 30 µM.
Assay [8] concerns the target T4, Tyrosyl-tRNA synthetase, putative (Trypanosoma cruzi (strain CL Brener)) (UniProt Q4DSP6).
T4 sequence (whole entry): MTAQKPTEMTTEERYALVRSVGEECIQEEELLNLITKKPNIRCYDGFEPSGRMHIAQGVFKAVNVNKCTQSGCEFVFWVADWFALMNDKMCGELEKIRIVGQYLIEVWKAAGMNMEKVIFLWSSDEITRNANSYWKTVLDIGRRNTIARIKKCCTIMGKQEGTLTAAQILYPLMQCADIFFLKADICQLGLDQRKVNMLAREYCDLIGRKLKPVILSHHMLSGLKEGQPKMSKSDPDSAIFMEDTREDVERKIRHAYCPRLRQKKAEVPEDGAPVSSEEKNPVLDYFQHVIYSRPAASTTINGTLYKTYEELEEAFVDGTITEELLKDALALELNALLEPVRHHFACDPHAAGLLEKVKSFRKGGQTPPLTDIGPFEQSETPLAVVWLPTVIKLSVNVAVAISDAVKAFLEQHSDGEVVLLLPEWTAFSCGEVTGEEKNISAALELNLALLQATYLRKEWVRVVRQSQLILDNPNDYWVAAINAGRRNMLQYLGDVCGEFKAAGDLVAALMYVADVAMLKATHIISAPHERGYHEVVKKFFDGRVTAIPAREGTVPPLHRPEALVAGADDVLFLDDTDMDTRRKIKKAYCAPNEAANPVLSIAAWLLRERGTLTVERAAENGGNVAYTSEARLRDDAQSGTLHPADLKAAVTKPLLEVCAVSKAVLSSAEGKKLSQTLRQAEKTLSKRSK
The assay is described as follows: Trypanosoma cruzi tyrosyl tRNA synthetase (TcYRS) _High Tyrosine SOP. Further: in the data most compounds retested in dose-response had high values. Format: functional. The note with it: 30 µM.

Assay [9] has as its target T4, Tyrosyl-tRNA synthetase, putative (Trypanosoma cruzi (strain CL Brener)). The experiment in a line: Trypanosoma cruzi tyrosyl tRNA synthetase (TcYRS) SOP. In kind it is functional. The note with it: 30 µM.
The target of assay [10] is Chromo domain-containing protein 1 (Saccharomyces cerevisiae (strain ATCC 204508 / S288c) (Baker's yeast)) (UniProt P32657). The assay is described as follows: ScCHD-1 Enzyme Inhibition Assay. Further: in the data most compounds retested in dose-response had high values. In kind it is functional. The settings on record: 30 µM.
Sequence of Chromo domain-containing protein 1 (Saccharomyces cerevisiae (strain ATCC 204508 / S288c) (Baker's yeast)) (P32657 whole entry, the tested form may be a part): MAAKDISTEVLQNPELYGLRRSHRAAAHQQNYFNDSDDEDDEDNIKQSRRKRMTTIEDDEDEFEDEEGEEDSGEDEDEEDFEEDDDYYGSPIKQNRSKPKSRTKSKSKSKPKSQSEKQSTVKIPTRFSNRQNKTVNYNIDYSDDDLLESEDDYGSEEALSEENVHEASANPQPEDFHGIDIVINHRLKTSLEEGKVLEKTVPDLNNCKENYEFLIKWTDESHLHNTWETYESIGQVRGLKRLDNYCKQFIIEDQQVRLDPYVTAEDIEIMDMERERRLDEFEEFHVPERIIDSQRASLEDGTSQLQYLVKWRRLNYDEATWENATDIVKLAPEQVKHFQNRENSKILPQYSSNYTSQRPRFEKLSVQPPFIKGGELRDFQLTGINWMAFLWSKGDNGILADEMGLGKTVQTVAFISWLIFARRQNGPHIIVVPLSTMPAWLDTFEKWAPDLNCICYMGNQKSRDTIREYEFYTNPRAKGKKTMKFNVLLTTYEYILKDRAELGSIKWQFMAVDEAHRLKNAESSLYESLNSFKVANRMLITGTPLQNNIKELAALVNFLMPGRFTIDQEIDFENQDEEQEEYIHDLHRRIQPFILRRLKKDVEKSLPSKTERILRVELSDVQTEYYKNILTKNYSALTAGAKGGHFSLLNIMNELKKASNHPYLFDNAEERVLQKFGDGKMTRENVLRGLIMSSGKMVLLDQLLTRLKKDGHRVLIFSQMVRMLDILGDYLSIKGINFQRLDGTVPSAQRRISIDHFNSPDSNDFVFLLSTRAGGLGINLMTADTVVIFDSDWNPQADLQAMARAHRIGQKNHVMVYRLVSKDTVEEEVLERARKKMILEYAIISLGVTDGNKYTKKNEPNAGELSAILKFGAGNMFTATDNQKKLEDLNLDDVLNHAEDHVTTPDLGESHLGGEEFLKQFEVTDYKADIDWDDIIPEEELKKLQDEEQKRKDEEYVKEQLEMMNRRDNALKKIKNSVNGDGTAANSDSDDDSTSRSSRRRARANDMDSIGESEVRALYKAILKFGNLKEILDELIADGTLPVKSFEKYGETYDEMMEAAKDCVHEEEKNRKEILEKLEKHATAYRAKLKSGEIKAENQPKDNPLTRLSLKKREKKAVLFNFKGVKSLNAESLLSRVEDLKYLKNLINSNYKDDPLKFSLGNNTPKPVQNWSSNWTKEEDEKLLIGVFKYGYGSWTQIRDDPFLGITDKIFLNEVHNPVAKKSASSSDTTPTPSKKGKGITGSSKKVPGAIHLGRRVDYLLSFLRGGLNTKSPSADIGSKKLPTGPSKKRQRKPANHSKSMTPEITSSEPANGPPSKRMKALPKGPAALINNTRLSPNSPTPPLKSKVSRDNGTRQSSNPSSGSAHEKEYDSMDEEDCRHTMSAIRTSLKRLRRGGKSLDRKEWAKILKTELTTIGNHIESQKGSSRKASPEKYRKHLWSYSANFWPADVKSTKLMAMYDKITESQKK

Sequence of Protein translocase subunit SecA (Escherichia coli (strain K12)) (P10408 whole entry): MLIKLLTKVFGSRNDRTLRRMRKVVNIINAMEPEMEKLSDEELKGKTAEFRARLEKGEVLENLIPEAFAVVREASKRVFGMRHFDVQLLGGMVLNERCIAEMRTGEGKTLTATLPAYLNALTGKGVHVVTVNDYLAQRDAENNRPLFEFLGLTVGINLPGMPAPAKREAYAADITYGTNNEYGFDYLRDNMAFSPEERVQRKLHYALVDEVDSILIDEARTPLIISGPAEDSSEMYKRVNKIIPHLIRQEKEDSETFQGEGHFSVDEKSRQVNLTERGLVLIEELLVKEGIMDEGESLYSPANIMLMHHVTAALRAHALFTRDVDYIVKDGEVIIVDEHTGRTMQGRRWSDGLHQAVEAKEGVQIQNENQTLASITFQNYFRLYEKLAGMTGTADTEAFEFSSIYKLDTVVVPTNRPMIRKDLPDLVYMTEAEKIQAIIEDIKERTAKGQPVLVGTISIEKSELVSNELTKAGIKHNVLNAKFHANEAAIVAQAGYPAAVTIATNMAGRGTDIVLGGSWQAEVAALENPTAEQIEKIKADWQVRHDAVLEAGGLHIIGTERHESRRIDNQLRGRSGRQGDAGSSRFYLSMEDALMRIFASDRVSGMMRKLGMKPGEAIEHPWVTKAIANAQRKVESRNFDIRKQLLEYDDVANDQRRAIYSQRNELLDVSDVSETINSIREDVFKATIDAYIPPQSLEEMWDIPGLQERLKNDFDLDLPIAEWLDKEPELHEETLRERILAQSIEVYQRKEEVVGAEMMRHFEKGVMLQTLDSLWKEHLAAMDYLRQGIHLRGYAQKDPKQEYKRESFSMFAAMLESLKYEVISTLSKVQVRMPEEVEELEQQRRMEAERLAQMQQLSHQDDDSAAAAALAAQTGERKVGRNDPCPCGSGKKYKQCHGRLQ

`CS(=O)(=O)N1CCC[C@]2(C[C@@H](Oc3ncccc3F)CO2)C1`: the Percent Effect is -5.48% in assay [1]; 11.7% in assay [2]; -6.01% in assay [3]; -0.682% in assay [4]; 4.05% in assay [5]; 10.3% in [6]. Besides, the Percent Effect was -0.297% in assay [7], 12.1% in assay [8], 12.8% in assay [9] and 1.06% in assay [10].
For the compound `Cc1cccc(CN2C(=O)CCC23CCN(c2ncc(F)cn2)CC3)n1`, the Percent Effect in [1] was -5.56%; in assay [2] it was 16.9%; in assay [3], -3.32%; in assay [4], -1.13%; in [5] it was 5.02%; in assay [6], 0.258%. The Percent Effect is -16% in assay [7], 11.6% in assay [8], 15% in [9] and -8.12% in assay [10].
Regarding `Cc1n[nH]c(C)c1C1COCCN1C(=O)c1ccccc1` (stereo not given), the Percent Effect in [1] was 0.213%; in assay [2], -2.56%; in [3] it was 15%; in [4], -3.47%; in assay [5], 8.61%; in [6], 3.67%. Besides, the Percent Effect is 20.7% in [7], -1.44% in assay [8], -1.21% in [9] and -0.727% in [10].
Take `Cc1cncc(C2CCCN(C(=O)c3c[nH]c(=O)[nH]c3=O)C2)n1` (stereo not given): the Percent Effect was 0.496% in [1]; 9.33% in assay [2]; -0.809% in assay [3]; -4.14% in assay [4]; 0.885% in assay [5]; 7.06% in [6]. Also, the Percent Effect in assay [7] was 6.63%; in assay [8], 4.23%; in assay [9], 10%; in assay [10], -18.3%.
Consider `CCn1cc2c(n1)C(COC)CN(C(=O)COc1ccccc1C)C2` (stereo not given), for which the Percent Effect is -5.08% in [1]; -3.9% in [2]; 1.02% in assay [3]; -5.16% in assay [4]; -13.4% in assay [5]; 11% in assay [6]. Moreover, the Percent Effect was found to be 4.86% in [7], 2.63% in [8], 5.13% in assay [9] and 2.06% in assay [10].
On to `CCCn1ncc2c(C(=O)Nc3cnn(CC)c3C)cc(C3CC3)nc21`, for which the Percent Effect in assay [1] is 1.41%; in [2], 12%; in assay [3] it was -1.57%; in assay [4], 2.76%; in assay [5] it was 3.98%; in [6] it was 17.4%. The Percent Effect in assay [7] was 2.46%; in assay [8] it was 2.12%; in [9], 12.5%; in assay [10], -24.6%.
Take `O=C(c1ccccn1)N1Cc2nccn2CC(CN2CCOCC2)C1` (stereo not given): the Percent Effect in assay [1] is -4.41%; in assay [2] it was 9.09%; in [3], -2.41%; in [4], -2.63%; in assay [5], 5.67%; in assay [6], 8.56%. In addition, the Percent Effect in assay [7] came out at 4.82%; in [8], 12.1%; in assay [9], 15.4%; in [10], 1.74%.
On to `O=C(C1CCOC1)N1CCc2ncc(CNc3ccccn3)n2CC1` (stereo not given), for which the Percent Effect in [1] is -0.228%; in assay [2] it was 1.3%; in assay [3], 8.26%; in assay [4], -0.682%; in assay [5] it was -1.62%; in assay [6], 6.8%. Also, the Percent Effect in [7] is 4.98%; in assay [8], 3.68%; in assay [9], 5.13%; in assay [10], -14.8%.
For `CC(C)NC(=O)C(c1ccccc1)N1CCn2c(nnc2C2CC2)C1` (stereo not given), the Percent Effect in assay [1] was -3.99%; in [2] it was 15.4%; in [3] it was -10.1%; in assay [4], 7.61%; in assay [5], -2.87%; in assay [6], 4.86%. Also, the Percent Effect in assay [7] was 4.59%; in assay [8], 3.35%; in assay [9], 20.5%; in assay [10], -5.56%.
With `Nc1nccc(-c2c[nH]nc2C2CCCCC2)n1`, the Percent Effect was 1.44% in assay [1]; 10.7% in assay [2]; -1.99% in assay [3]; -6.83% in [4]; 3.1% in assay [5]; 17.9% in assay [6]. In addition, the Percent Effect in assay [7] was 99.6%; in [8], 1.58%; in [9], 0%; in [10], -6.8%.
For `CCNc1cc2c(nn1)CCN(C(=O)c1cc3nc(C)ccc3o1)C2`, the Percent Effect is -8.41% in assay [1]; 13.3% in assay [2]; 11.1% in assay [3]; 9.04% in assay [4]; -0.887% in assay [5]; 20.4% in assay [6]. Further, the Percent Effect is 6.54% in assay [7], 5.79% in assay [8], 15.4% in assay [9] and -6.95% in assay [10].
`O=C1CO[C@@H]2CN(Cc3cccs3)C[C@H]2N1CC1CC1`: the Percent Effect in assay [1] was -6.35%; in assay [2], 19.5%; in assay [3], -2.08%; in assay [4], 2.04%; in [5], 1.62%; in assay [6] it was 13.9%. Further, the Percent Effect in [7] was -6.77%; in [8], 13.2%; in assay [9], 17.9%; in assay [10], -0.629%.

The values above are taken from ChEMBL document CHEMBL3988442, “University of Dundee, Small-Polar-MMV Screening Library” (2021).
